This note sets out measurements from PubChem BioAssay.

Assay [1] can be described thus: suppressors of polyQ aggregation in yeast, 75Q-TubU reporter (AID 1593). Particulars: Yeast 75Q polyglutamine aggregation reporter.
Assay [2] is described as follows: inhibitors of mitochondrial cytochrome c release, biochemical, purified mitochondria (AID 1603).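 Further: mouse liver mitochondria challenged with calcium chloride; signal normalized to the plate average as 100%.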 The note with it: stronger effect = lower value.
A short description of assay [3]: inhibitors of polyQ protein aggregation (AID 1604). Particulars: polyglutamine-induced protein aggregation inhibition assay; stronger effect = higher value; tested at 2.5 µM.
Assay [4] can be described thus: stimulators of nuclear beta-catenin in C2C12, primary screen, imaging, WNT3A-conditioned medium, mouse C2C12, NPC library (AID 1117326; in the data active means nuclear beta-catenin stimulation mostly above about 4.2%, no sharp cut-off; inactive means mostly below about 10%). The note with it: stronger effect = higher value.
Assay [5] can be described thus: stimulators of insulin release from INS-1E, primary screen, cell-based, 5 mM glucose, NPC library (AID 1117329;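 active means compound raises insulin release from rat beta cells at 5 mM glucose, no numeric limit stated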). Particulars: rat INS-1E insulin secretion, at 10 µM, stronger effect = higher value.
Assay [6] is described as follows: growth inhibition of GSK3B-pretreated HCT116 cells – cell-based, CellTiter-Glo, 0.2 to 20 µM (AID 1117336;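 active means compounds lowering colon cancer cell viability after pretreatment blocking the GSK3B kinase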). The note with it: HCT116 viability after GSK3B inhibitor, at 20 µM, stronger effect = higher value. Background: Cellular ATP, detected with luciferase, serves as a proxy for viable cell number.
Assay [7] can be described thus: inhibition of endothelial tube formation, primary screen, imaging, VEGF stimulated, CD31 staining, tube area, NPC library (AID 1117340;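 active means compound that reduces growth-factor-driven endothelial tube area in a mixed cell culture, no cutoff stated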). The note with it: VEGF-stimulated ADSC/ECFC co-culture, at 10 µM, stronger effect = higher value.
Assay [8] in a line: glucagon-like peptide 1 release enhancers, primary assay, NCI-H716 cell line, NPC library (AID 1117341;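 active means compound raises GLP1 secretion from the human gut endocrine cells, with no numeric limit stated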). The note with it: NCI-H716 cells, at 10 µM, stronger effect = higher value.
A short description of assay [9]: HCT116 colon cancer cell growth inhibition, primary screen, CellTiter-Glo luminescence, NPC library (AID 1117342;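 active means compounds that lower survival of HCT116 colon cancer cells in the luminescence readout, no numeric limit stated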). The note with it: at 20 µM (top of the series).
The nature of assay [10]: CellTiter-Glo luminescent readout of SW480 viability loss, NPC library primary (AID 1117343;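 active means compounds that lower viability of the colon cancer cells in the luminescence readout, with no numeric limit stated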). Particulars: CellTiter-Glo luminescence; at 20 µM (top of the series).
Assay [11] is described as follows: decreased DLD-1 cellular survival, CellTiter-Glo luminescent readout, NPC compound collection, primary HTS (AID 1117346;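 active means compounds that lower survival of DLD-1 colon cancer cells in the luminescence readout, no cutoff given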). The note with it: DLD-1 viability, CellTiter-Glo luminescence; at 20 µM (top of the series).
Assay [12] concerns the target 6-phosphogluconate dehydrogenase, decarboxylating (Homo sapiens) (UniProt P52209). Kind of assay: 6PGD enzyme inhibitors, primary screen, biochemical, human, recombinant enzyme, NADPH absorbance (AID 1159550;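 active means at least 20% inhibition of 6-phosphogluconate dehydrogenase activity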). Particulars: recombinant 6PGD, NADPH absorbance 341 nm; at 10 µM; stronger effect = higher value.
Assay [13] can be described thus: differential killing of epithelial or mesenchymal cells, primary screen, imaging, PC-3E GFP, TEM4-18 mCherry, co-culture (AID 1345086;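 active means compounds killing one labelled cell type while sparing the other, by normalised counts and ratio limits, not self-fluorescent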;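 on all read-outs here: cells exposed to compound for 72 h before imaging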;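 on red/green cell ratio (normalised): normalised mesenchymal count divided by normalised epithelial count so high means epithelial killing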). Particulars: imaging cell counts, at 1 µM; for red/green cell ratio (normalised): actives lie on both sides.
The subject of assay [14] is Aerobactin synthetase IucA (Klebsiella pneumoniae hvKP1). Kind of assay: Biochemical IucA enzyme inhibition primary screen of the Spectrum library (AID 1346200; call rule not given here;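 further: 100% = wells without compound and 0% = wells lacking enzyme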). The note with it: malachite green pyrophosphate, A620, at 8 µM, stronger effect = lower value.
Assay [15] is described as follows: sensitizers of A549 cells to miR-34 induction, primary screen, imaging, A549 dox-inducible miR-34, nuclei and caspase counts (AID 1347080). The note with it: A549 miR-34 inducible, Hoechst nuclei count, 48 h.
Assay [16] in a line: survival rescue of mitochondrial mutant cells in low glucose, primary screen, MELAS cybrids, Rieske KO mouse fibroblasts, CellTiter-Glo (AID 1508586;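 active means mean z-score across replicates of 1.96 or higher in either the MELAS or the Rieske mutant cell line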;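 further: z relative to plate mean and SD of compound and empty wells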).
Assay [17] deals with NAD(+) hydrolase SARM1 (Homo sapiens) (UniProt Q6SZW1). Kind of assay: SARM1 TIR NADase inhibitors, cell lysate, NAD-Glo luminescence (AID 1508614;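 active means compound whose remaining NAD level is above about 45 nM, limit read from the data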). The note with it: SAM-TIR HEK293T lysate NADase, at 1 µM, stronger effect = higher value.
The target in assay [18] is Mitogen-activated protein kinase 7 (Homo sapiens) (UniProt Q13164). Briefly: ERK5 transactivation activators in reporter cells, primary screen, cell-based, HTS (AID 1508626;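 active means luciferase signal above three times the same-plate solvent-only control wells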;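 further: luciferase driven by Gal4-ERK5 fusion binding five Gal4 sites before minimal TATA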). Particulars: HeLa Gal4-ERK5 transactivation, 18 h, at 5 µM, stronger effect = higher value.
Assay [19] can be described thus: viability rescue of complex I mutant cybrids, primary screen, cell-based, galactose medium, ATP luminescence (AID 1645843;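 active means z-score of at least 1.8 in each of two replicates, scored against plate mean and spread of sample wells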;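 further: positive z means more ATP and so rescue of galactose-driven cybrid death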). The note with it: complex I mutant cybrid cells, 72 h, stronger effect = higher value.
Assay [20] can be described thus: liver-stage malaria parasite growth inhibition, primary screen, cell-based, HepG2, luciferase luminescence, HepG2 viability (AID 624349; in the data active means parasite load remaining mostly below about 12%, no sharp cut-off; inactive means mostly above about 10%;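 further: 100% = mean of DMSO negative control wells on the same plate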). The note with it: P. berghei liver stage in HepG2, luciferase luminescence, concentration not given here; parasite load remaining: stronger effect = lower value; viability: measured here: HepG2 viability without parasites.
Setting [21] is: measured here: epithelial PC-3E GFP cell survival.
The mark [22] stands for this setting: measured here: mesenchymal TEM4-18 mCherry cell survival.
The mark [23] stands for this setting: measured here: relative caspase fold change +Dox/-Dox.
The mark [24] stands for this setting: measured here: total cells with miR-34 induction, stronger effect = lower value.
Where [25] appears, read: measured here: total cells without miR-34 induction.
[26] abbreviates: MELAS cybrid survival, CellTiter-Glo 48 h, stronger effect = higher value.
Setting [27] is: Rieske KO mouse fibroblast survival, CellTiter-Glo 72 h.

Each structure is given as a SMILES string. “And” between values parts separate entries of the source, which are not always exact repeats. Equal values may be shown once. Some compounds were tested as several samples or in several runs, with calls that do not always agree. The source made the active and inactive calls.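 How the source made its calls, unless noted: active means compounds whose cell count with miR-34 switched on is under 0.7 times the count with it off; inactive means the rest.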

Chain of 6-phosphogluconate dehydrogenase, decarboxylating (Homo sapiens) (P52209 whole entry, looked up): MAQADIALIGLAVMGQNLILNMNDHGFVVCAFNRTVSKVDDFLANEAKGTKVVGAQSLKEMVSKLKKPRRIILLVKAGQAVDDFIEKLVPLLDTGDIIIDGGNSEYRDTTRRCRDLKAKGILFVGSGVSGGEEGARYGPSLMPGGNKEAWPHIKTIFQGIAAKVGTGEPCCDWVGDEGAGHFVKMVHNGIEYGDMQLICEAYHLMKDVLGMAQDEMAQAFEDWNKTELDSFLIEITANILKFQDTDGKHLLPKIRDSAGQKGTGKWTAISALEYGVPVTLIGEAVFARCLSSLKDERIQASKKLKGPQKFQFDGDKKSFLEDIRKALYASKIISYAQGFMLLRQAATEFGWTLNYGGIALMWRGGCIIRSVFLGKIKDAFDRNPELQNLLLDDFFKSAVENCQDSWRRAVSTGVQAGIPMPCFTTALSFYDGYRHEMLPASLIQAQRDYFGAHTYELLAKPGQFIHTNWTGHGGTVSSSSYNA
Chain of NAD(+) hydrolase SARM1 (Homo sapiens) (Q6SZW1 whole entry, looked up, the tested form may be a part): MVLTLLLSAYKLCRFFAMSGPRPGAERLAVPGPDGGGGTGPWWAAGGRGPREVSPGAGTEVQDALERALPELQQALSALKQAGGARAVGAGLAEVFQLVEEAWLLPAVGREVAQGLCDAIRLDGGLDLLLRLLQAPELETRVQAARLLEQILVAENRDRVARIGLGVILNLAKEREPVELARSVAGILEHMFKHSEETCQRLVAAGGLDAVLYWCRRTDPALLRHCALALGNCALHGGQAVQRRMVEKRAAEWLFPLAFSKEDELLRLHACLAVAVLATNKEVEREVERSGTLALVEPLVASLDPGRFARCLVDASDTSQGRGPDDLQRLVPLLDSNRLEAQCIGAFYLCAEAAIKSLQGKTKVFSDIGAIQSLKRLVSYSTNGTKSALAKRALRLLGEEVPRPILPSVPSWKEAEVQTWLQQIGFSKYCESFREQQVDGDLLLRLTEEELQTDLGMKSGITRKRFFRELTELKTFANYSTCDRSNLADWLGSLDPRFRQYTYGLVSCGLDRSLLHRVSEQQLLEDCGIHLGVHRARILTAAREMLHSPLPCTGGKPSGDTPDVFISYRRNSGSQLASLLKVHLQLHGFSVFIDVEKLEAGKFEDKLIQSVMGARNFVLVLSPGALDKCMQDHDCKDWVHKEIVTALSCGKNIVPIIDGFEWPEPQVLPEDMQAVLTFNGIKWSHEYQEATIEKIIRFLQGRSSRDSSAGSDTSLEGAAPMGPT
Chain of Mitogen-activated protein kinase 7 (Homo sapiens) (Q13164 whole entry, looked up, the tested form may be a part): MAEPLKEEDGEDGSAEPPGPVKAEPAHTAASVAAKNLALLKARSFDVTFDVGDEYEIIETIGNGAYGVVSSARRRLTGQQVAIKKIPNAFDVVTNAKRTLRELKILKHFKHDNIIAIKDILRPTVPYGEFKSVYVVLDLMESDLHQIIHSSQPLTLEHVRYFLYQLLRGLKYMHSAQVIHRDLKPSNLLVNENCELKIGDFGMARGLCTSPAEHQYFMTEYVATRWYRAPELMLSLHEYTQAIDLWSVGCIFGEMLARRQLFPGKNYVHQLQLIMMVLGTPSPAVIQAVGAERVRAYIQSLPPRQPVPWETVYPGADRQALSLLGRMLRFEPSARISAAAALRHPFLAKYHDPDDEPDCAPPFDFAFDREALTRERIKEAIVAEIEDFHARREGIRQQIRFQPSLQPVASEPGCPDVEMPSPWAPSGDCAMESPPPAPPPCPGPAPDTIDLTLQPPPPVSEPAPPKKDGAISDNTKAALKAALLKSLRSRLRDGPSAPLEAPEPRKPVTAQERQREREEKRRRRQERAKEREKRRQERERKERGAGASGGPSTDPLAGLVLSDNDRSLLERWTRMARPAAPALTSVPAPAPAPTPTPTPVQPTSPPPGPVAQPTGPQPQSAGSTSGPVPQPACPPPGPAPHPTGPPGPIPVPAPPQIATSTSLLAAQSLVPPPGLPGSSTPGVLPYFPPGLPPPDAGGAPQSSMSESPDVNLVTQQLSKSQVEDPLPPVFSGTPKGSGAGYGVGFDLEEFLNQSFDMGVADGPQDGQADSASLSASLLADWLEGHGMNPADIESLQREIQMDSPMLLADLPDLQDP

A word on the inhibition: it is the relative decrease from the control value, in per cent. As for `CC(Cc1ccc(O)cc1)NCC(O)c1cc(O)cc(O)c1` (stereo not given), the score in [1] was determined as 1.05. In addition, the cytochrome c release ratio in [2] was 1.18. In assay [3], this compound had an inhibition of aggregation of 70.4%. The nuclear beta-catenin stimulation was -1.3% (inactive) in assay [4] (at 10 µM) and -0.9% in assay [4] (stimulation, at 2 µM). Also, the insulin secretion stimulation in [5] is 0.5% (inactive). Besides, the viability decrease in [6] was -4.2% (inactive). The tube area decrease in assay [7] is 18.4% (inactive). For the same compound, the GLP1 secretion stimulation in [8] was 1.7% (inactive). The inhibition of viability in assay [9] is -2.93% (inactive). Further, the viability decrease (inhibition) in assay [10] was -0.4% (inactive); in [11], -21.3% (inactive). For the same compound, the inhibition in [12] was -6.23% (inactive). The red/green cell ratio (normalised) in assay [13] is 1.06 (inactive). Moreover, the normalised cell number in [13] (setting [21]) was found to be 0.97; in [13] (setting [22]), 1.03. For the same compound, the activity remaining in assay [14] is 110% (inactive). The fold change in assay [15] (stronger effect = lower value) was 1 (inactive) and 0.892 (inactive) and 0.893 (inactive); in assay [15] (setting [23]), 0.955 and 0.849 and 2.71. The cell count in assay [15] (setting [24]) is 10100 and 8600 and 10800; in [15] (setting [25]), 10100 and 9640 and 12100. For the same compound, the z-score in [16] (setting [26]) was 0.566 (inactive); in assay [16] (setting [27]), 0.235; in assay [19], -0.085 (inactive). Also, in assay [17], the remaining NAD was 10 nM (inactive). Further, the luciferase signal in assay [18] is 48 AU (inactive).

Turning to `O=C(N[C@H]1N=C(c2ccccc2F)c2cccc3c2N(CC3)C1=O)c1cc2ccccc2[nH]1`, the nuclear beta-catenin stimulation was 1.3% (inactive) in assay [4] (at 10 µM) and 1.4% in [4] (stimulation, at 2 µM). Besides, in [5], the insulin secretion stimulation was 3.5% (inactive). Besides, in assay [6], the viability decrease is 44.4% (inactive). In addition, in assay [7], the tube area decrease was 8.5% (inactive). In addition, the GLP1 secretion stimulation in assay [8] is 1.8% (inactive). Besides, in [9], the inhibition of viability is 54.9% (active). Also, the values for the viability decrease (inhibition) in [10] and in assay [11] were 56.9% (active) and 29.7% (inactive), respectively.

With `CC(NC(C)(C)C)C(=O)c1cccc(Cl)c1` (stereo not given), the nuclear beta-catenin stimulation is -0.1% (inactive) in [4] (at 10 µM) and 7.1% in [4] (stimulation, at 2 µM). For the same compound, the insulin secretion stimulation in assay [5] is 0.3% (inactive). Besides, in [6], the viability decrease was -43.9% (inactive). In addition, the tube area decrease in assay [7] is 9.3% (inactive). Moreover, the GLP1 secretion stimulation in [8] is 0.3% (inactive). In addition, the inhibition of viability in [9] was 9.97% (inactive). For the same compound, the viability decrease (inhibition) was 30.2% (inactive) in [10] and -10.5% (inactive) in assay [11]. Further, the inhibition in assay [12] was -4.52% (inactive). Further, the red/green cell ratio (normalised) in assay [13] is 1.12 (inactive). In addition, the normalised cell number in assay [13] (setting [21]) is 1.04; in assay [13] (setting [22]), 1.16. In addition, in assay [14], the activity remaining was 97% (inactive). Also, the z-score in assay [16] (setting [26]) is -0.0615 (inactive) and 0.02 (inactive) and 0.556 (inactive); in assay [16] (setting [27]), -0.319 and -0.308 and 0.695. Also, in assay [17], the remaining NAD was 10 nM (inactive). Also, the luciferase signal in assay [18] is 52 AU (inactive).

The viability is a per cent measure of how many cells are alive, often set against a control. Take `C[C@@H]1C[C@@H]([C@H](O)CC2CC(=O)NC(=O)C2)C(=O)[C@@H](C)C1`: the score in assay [1] came out at 0.04. Besides, the cytochrome c release ratio in assay [2] is 1.07. For the same compound, the inhibition of aggregation in assay [3] worked out at 91.3%. Further, in [20], the parasite load remaining was -0.1% (active) and 5.12% (inactive) and 0% (inactive). In addition, the viability in assay [20] is 87.3% and 76.3% and 87.1%. Besides, the nuclear beta-catenin stimulation is 28.9% (inactive) in assay [4] (at 10 µM) and 25.8% in [4] (stimulation, at 2 µM). For the same compound, the insulin secretion stimulation in [5] was -1% (inactive). Also, the viability decrease in assay [6] is 88.7% (active). Besides, the tube area decrease in [7] was 103% (active). Moreover, the GLP1 secretion stimulation in [8] was -4.7% (inactive). Further, in assay [9], the inhibition of viability is 78.7% (active). In addition, the results for the viability decrease (inhibition) in assay [10] and in [11] were 68.4% (active) and 67.6% (active), respectively. Also, the inhibition in assay [12] was -13.3% (inactive). Besides, the red/green cell ratio (normalised) in assay [13] was 0.97 (inactive). In addition, the normalised cell number in assay [13] (setting [21]) amounted to 0.98; in [13] (setting [22]) it was 0.96. Further, the activity remaining in assay [14] was 112% (inactive). Also, the fold change in [15] (stronger effect = lower value) was 1.05 (inactive) and 0.852 (inactive); in assay [15] (setting [23]), 1.03 and 1.84. For the same compound, the cell count in assay [15] (setting [24]) is 2100 and 2650; in assay [15] (setting [25]), 1990 and 3110. In addition, the z-score in assay [16] (setting [26]) was -0.121; in [16] (setting [27]), 4.57. In addition, in [17], the remaining NAD is 10 nM (inactive). In [18], the luciferase signal was 20 AU (inactive).
